Data: PubChem BioAssay AID1159580 (chemical genetic matrix, 2015)
The whole screen tested about 5,500 compounds, of which about 2,000 (36%) were called active. Roughly 18% stayed inconclusive and do not appear here. Rule as the data show it: active = normalized growth mostly below about 0.91 (no sharp cut-off); inconclusive = no clear call, values can overlap the other calls; inactive = mostly above about 0.92. The list shows a part of the results.

Assay: chemical genetic growth profiling, strain panel (AID 1159580);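 also: tested at 20 µM; growth read once vehicle control cultures reached saturation at 30 °C; 1 = growth at the plate median or of vehicle wells; lower values mean less growth of the strain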
Settings: growth OD

Measured: normalized growth

COc1cc([C@@H]2c3cc4c(cc3[C@H](O)[C@H]3COC(=O)[C@H]23)OCO4)cc(OC)c1OC
inactive: S. cerevisiae deletion strains, locus YJR075W, strain HOC1, active compounds read low 1.03 | S. cerevisiae deletion strains, locus YKL009W, strain mrt4, active compounds read low 1.04 | S. cerevisiae deletion strains, locus YKL068W, active compounds read low 1.01 | S. cerevisiae deletion strains, locus YKL085W, strain MDH1 (second series), active compounds read low 1.01 | S. cerevisiae deletion strains, locus YKL085W, strain MDH1, active compounds read low 1.01 | S. cerevisiae deletion strains, locus YKL160W, strain elf1, active compounds read low 1 | S. cerevisiae deletion strains, locus YKL190W, strain CNB1, active compounds read low 1.01 | S. cerevisiae deletion strains, locus YKR001C, strain vps1, active compounds read low 1.01 | S. cerevisiae deletion strains, locus YKR026C, strain gcn3, active compounds read low 1.01 | S. cerevisiae deletion strains, locus YKR091W, strain srl3, active compounds read low 1.01 | S. cerevisiae deletion strains, locus YLL001W, strain dnm1, active compounds read low 0.984 | S. cerevisiae deletion strains, locus YLL026W, active compounds read low 1 | S. cerevisiae deletion strains, locus YLL041C, strain sdh2, active compounds read low 1.01 | S. cerevisiae deletion strains, locus YLR027C, strain aat2, active compounds read low 1.01 | S. cerevisiae deletion strains, locus YLR039C, strain RIC1, active compounds read low 1.02 | S. cerevisiae deletion strains, locus YLR058C, strain SHM2, active compounds read low 1.01 | S. cerevisiae deletion strains, locus YLR102C, strain apc9, active compounds read low 1.01 | S. cerevisiae deletion strains, locus YLR113W, strain HOG1, active compounds read low 0.924 | S. cerevisiae deletion strains, locus YLR221C, strain rsa3, active compounds read low 1.02 | S. cerevisiae deletion strains, locus YLR258W, strain gsy2, active compounds read low 1.02 | S. cerevisiae deletion strains, locus YLR262C, strain YPT6 (second series), active compounds read low 1.01 | S. cerevisiae deletion strains, locus YLR262C, strain YPT6, active compounds read low 1.05 | S. cerevisiae deletion strains, locus YLR268W, strain sec22, active compounds read low 1.06 | S. cerevisiae deletion strains, locus YLR320W, strain mms22, active compounds read low 1.05 | S. cerevisiae deletion strains, locus YLR330W, strain CHS5, active compounds read low 1.01 | S. cerevisiae deletion strains, locus YLR342W, strain FKS1 (second series), active compounds read low 1.02 | S. cerevisiae deletion strains, locus YLR342W, strain FKS1, active compounds read low 1.02 | S. cerevisiae deletion strains, locus YLR357W, strain rsc2, active compounds read low 1.05 | S. cerevisiae deletion strains, locus YLR370C, strain arc18, active compounds read low 1.02 | S. cerevisiae deletion strains, locus YLR371W, strain rom2, active compounds read low 1.02 | S. cerevisiae deletion strains, locus YLR384C, strain iki3, active compounds read low 0.998 | S. cerevisiae deletion strains, locus YLR418C, strain cdc73, active compounds read low 1.02 | S. cerevisiae deletion strains, locus YML016C, strain PPZ1, active compounds read low 1.01 | S. cerevisiae deletion strains, locus YML032C, strain rad52, active compounds read low 1.05 | S. cerevisiae deletion strains, locus YML120C, strain ndi1, active compounds read low 1.02 | S. cerevisiae deletion strains, locus YML124C, strain tub3, active compounds read low 1 | S. cerevisiae deletion strains, locus YMR058W, strain fet3, active compounds read low 1.02 | S. cerevisiae deletion strains, locus YMR078C, strain ctf18, active compounds read low 1.02 | S. cerevisiae deletion strains, locus YMR125W, strain sto1, active compounds read low 1.01 | S. cerevisiae deletion strains, locus YMR129W, active compounds read low 1.01 | S. cerevisiae deletion strains, locus YMR205C, strain PFK2, active compounds read low 1.03 | S. cerevisiae deletion strains, locus YMR223W, strain ubp8, active compounds read low 0.985 | S. cerevisiae deletion strains, locus YMR231W, strain pep5, active compounds read low 1.01 | S. cerevisiae deletion strains, locus YMR263W, strain SAP30, active compounds read low 1.02 | S. cerevisiae deletion strains, locus YMR307W, strain GAS1, active compounds read low 0.994 | S. cerevisiae deletion strains, locus YNL067W, strain RPL9B, active compounds read low 1.03 | S. cerevisiae deletion strains, locus YNL071W, strain lat1, active compounds read low 1.01 | S. cerevisiae deletion strains, locus YNL128W, strain TEP1, active compounds read low 1.02 | S. cerevisiae deletion strains, locus YNL153C, strain GIM3, active compounds read low 1.03 | S. cerevisiae deletion strains, locus YNL183C, strain NPR1, active compounds read low 0.926 | S. cerevisiae deletion strains, locus YNL209W, strain ssb2, active compounds read low 1.02 | S. cerevisiae deletion strains, locus YNL233W, strain BNI4, active compounds read low 1.03 | S. cerevisiae deletion strains, locus YNL248C, strain rpa49, active compounds read low 1.01 | S. cerevisiae deletion strains, locus YNL250W, strain rad50, active compounds read low 1.01 | S. cerevisiae deletion strains, locus YNL271C, strain bni1, active compounds read low 1.01 | S. cerevisiae deletion strains, locus YNL298W, strain CLA4, active compounds read low 1.01 | S. cerevisiae deletion strains, locus YNL307C, strain MCK1, active compounds read low 1 | S. cerevisiae deletion strains, locus YNL322C, strain KRE1 (second series), active compounds read low 1.01 | S. cerevisiae deletion strains, locus YNL322C, strain KRE1, active compounds read low 1.01 | S. cerevisiae deletion strains, locus YNR049C, strain mso1, active compounds read low 1 | S. cerevisiae deletion strains, locus YNR052C, strain pop2, active compounds read low 1.01 | S. cerevisiae deletion strains, locus YOL006C, strain TOP1, active compounds read low 1.07 | S. cerevisiae deletion strains, locus YOL012C, strain htz1 0.833 | S. cerevisiae deletion strains, locus YOL147C, strain pex11, active compounds read low 1 | S. cerevisiae deletion strains, locus YOR001W, strain rrp6, active compounds read low 1.01 | S. cerevisiae deletion strains, locus YOR061W, strain CKA2, active compounds read low 1.01 | S. cerevisiae deletion strains, locus YOR069W, strain VPS5, active compounds read low 1.01 | S. cerevisiae deletion strains, locus YOR070C, strain gyp1, active compounds read low 1.02 | S. cerevisiae deletion strains, locus YOR080W, strain dia2, active compounds read low 1.01 | S. cerevisiae deletion strains, locus YOR083W, strain WHI5, active compounds read low 1.01 | S. cerevisiae deletion strains, locus YOR106W, strain vam3, active compounds read low 1.02 | S. cerevisiae deletion strains, locus YOR136W, strain idh2, active compounds read low 1 | S. cerevisiae deletion strains, locus YOR144C, strain elg1, active compounds read low 1.01 | S. cerevisiae deletion strains, locus YOR184W, strain ser1, active compounds read low 1.02 | S. cerevisiae deletion strains, locus YOR231W, strain MKK1, active compounds read low 0.947 | S. cerevisiae deletion strains, locus YOR265W, strain rbl2, active compounds read low 1.01 | S. cerevisiae deletion strains, locus YOR270C, strain vph1, active compounds read low 0.996 | S. cerevisiae deletion strains, locus YOR290C, strain snf2, active compounds read low 0.98 | S. cerevisiae deletion strains, locus YOR316C, strain cot1, active compounds read low 1.01 | S. cerevisiae deletion strains, locus YPL051W, strain arl3, active compounds read low 1.01 | S. cerevisiae deletion strains, locus YPL055C, strain LGE1, active compounds read low 1.04 | S. cerevisiae deletion strains, locus YPL078C, strain atp4, active compounds read low 0.997 | S. cerevisiae deletion strains, locus YPL106C, strain sse1, active compounds read low 1.03 | S. cerevisiae deletion strains, locus YPL240C, strain hsp82, active compounds read low 1.02 | S. cerevisiae deletion strains, locus YPL241C, strain CIN2, active compounds read low 1.01 | S. cerevisiae deletion strains, locus YPL256C, strain CLN2, active compounds read low 0.942 | S. cerevisiae deletion strains, locus YPR119W, strain clb2, active compounds read low 1.01 | S. cerevisiae deletion strains, locus YPR141C, strain kar3, active compounds read low 1.01 | S. cerevisiae deletion strains, locus YPR163C, strain tif3, active compounds read low 1.02 | S. cerevisiae deletion strains, locus YPR167C, strain met16, active compounds read low 1.01 | S. cerevisiae deletion strains, strain wtn01, active compounds read low 1.03 | S. cerevisiae strains, strain wild type, active compounds read low 1.01
